Among all 16,000 compounds or so, about 70 (0.4%) were called active. This excerpt belongs to a sample that is enriched for actives. A number with no mark means an inactive call. No stated cut-off is given here; in the data, active means inhibition above about 75%; inactive means the rest.
Experiment: quenches luminol chemiluminescence in Nox1 counter-screen (AID 1823)
Conditions: HRP/luminol/H2O2 chemiluminescence counterscreen; at 6.7 µM; stronger effect = higher value
Compound `COCn1nnc2ccccc21` has an inhibition of 0.3%. `CCOC(=O)c1c[nH]n2c(=O)c3c(nc12)CCC3` showed an inhibition of 0.29%. With `O=C(c1ccc(F)cc1)C1CCN(Cc2cn[nH]c2-c2ccccc2)CC1` the inhibition was 0.3%. Work on `O=C(NNC(=S)Nc1ccc(S(=O)(=O)N2CCCCC2)cc1)c1ccncc1` yielded an inhibition of 12.6%. Work on `CCOC(=O)c1cc(CC)sc1NC(=O)c1cccnc1Oc1ccccc1` yielded an inhibition of 0.49%. With `COc1ccc(CCNC(=O)c2ccccc2-c2ccccc2C(=O)O)cc1OC` the inhibition was -7.76%. Work on `COc1ccccc1NC(=O)c1ccc(C#Cc2ccccc2)o1` yielded an inhibition of 0.37%. For `Cn1cc(Cl)c(/C=C(\C#N)C(N)=O)n1`, the inhibition was -6.34%. Work on `COC(=O)CCN1CCc2cc(N=Nc3ccc(C(F)(F)F)cc3)ccc21` yielded an inhibition of 17.7%. For `CC(CC(=O)O)Oc1ccc(Cl)cc1[N+](=O)[O-]` (stereo not drawn), the inhibition was 0.37%. In the case of `N#CCSc1ccc2ccccc2c1`, the inhibition is reported as -1.43%. With `O=c1[nH]c2c(=O)[nH]c(=S)[nH]c2nc1/C=C(\O)c1ccccc1` the inhibition was -2.84%. `Cc1c(S(=O)(=O)c2ccc(Cl)cc2)csc1C(=O)Nc1ccc2c(c1)OCCO2` gave an inhibition of 0.51%. `Oc1c(Cl)c(Cl)c(Cl)c2ccccc12` showed an inhibition of 4.73%. For `COc1ccc(Cc2nc(C(C)(C)C)cs2)cc1`, the inhibition was -2.22%. `FC(F)(F)c1ccc(-n2cn[nH]c2=S)cc1` showed an inhibition of 53.1%. For `CNC(=S)NNC(=O)c1cc(C)on1`, the inhibition was 11%. With `O=C(O)CC(CC(=O)Oc1ccccc1N1CCCCC1)c1ccccc1` (stereo not drawn) the inhibition was -1.25%. Compound `O=C1COCC(=O)N1c1ccc2c(c1)OCO2` has an inhibition of -6.14%. Compound `CCCc1nc(N)ncc1C(=O)OCC` has an inhibition of -1.66%. With `CC1=NOC(=O)/C1=C\c1ccccc1` the inhibition was 3.43%. With `O=C(O)CCC(=O)Nc1ccc2c(c1)OCCCO2` the inhibition was -0.93%. With `Cc1c(N/N=C(\C#N)c2nc3ccccc3[nH]2)c(=O)n(-c2ccccc2)n1C` the inhibition was 7.97%. `CCCCN1Cc2c(nc3cc(-c4ccccc4)[nH]n3c2=O)C1=O` showed an inhibition of 5.15%. For `Nc1nc(C23CC4CC(CC(C4)C2)C3)cs1`, the inhibition was -1.09%. With `Cc1[nH]c2ccccc2c1Sc1ccc(Cl)cc1` the inhibition was -11.5%. `O=C(NCc1cccnc1)c1cnc2ccccc2n1` showed an inhibition of -0.07%. `CCc1ccc(S(=O)(=O)Nc2ccc(C)c(NS(C)(=O)=O)c2)cc1` showed an inhibition of 6.77%.

Source: PubChem BioAssay AID1823 (The Scripps Research Institute Molecular Screening Center, 2009)
